NS1 inh: qHTS Assay for Inhibitors of Influenza NS1 Protein Function. 270,000 compounds, 0.4% hits. AID 2326, 2010. Potency, µM (doses to about 46.1 µM); further: actives are rising curves; nearly all actives have a fitted effect of over 50% in size
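Growth recovery, yeast-based: influenza A NS1 expressed in S. cerevisiae causes slow growth, and suppressors are detected by OD600. The parent strain without NS1 is used as positive control.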
SARS PLpro yeast: qHTS of Yeast-based Assay for SARS-CoV PLP. Potency, µM (doses to about 32.9 µM), most hits filed as activators. AID 485353, 2010. S. cerevisiae expressing SARS-CoV PLpro, growth rescue. 330,000 compounds, 0.19% hits; further: nearly all actives have a fitted effect of over 55% in size
Pf growth 48h: Primary qHTS for delayed death inhibitors of the malarial parasite plastid, 48 hour incubation. P. falciparum luciferase growth in erythrocytes, 48 h. Potency, µM (top dose mostly 28.7 µM), most hits filed as inhibitors. 310,000 compounds, 5.9% hits; active means well fitted inhibition curve with a large enough effect; inconclusive means small, poorly fitted or top-dose-only effect, or another doubt; inactive means no such curve, though single readings can be large or run the other way
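Read-out is firefly luciferase luminescence from an integrated reporter in P. falciparum, so falling signal marks reduced parasite growth. Infected erythrocytes were at 2% hematocrit and 0.1% parasitemia (final) in Albumax-supplemented RPMI 1640.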
Pf growth 96h: Primary qHTS for delayed death inhibitors of the malarial parasite plastid, 96 hour incubation. AID 504834, 2011. P. falciparum luciferase reporter growth, 96 h. 320,000 compounds, 6.9% hits. Potency, µM (titrated, usually from 28.7 µM), actives largely listed as inhibitors; active means well fitted inhibition curve with a large enough effect; inconclusive means small, poorly fitted or top-dose-only effect, or another doubt; inactive means no such curve, though single readings can be large or run the other way
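Cell-based qHTS: luciferase-tagged P. falciparum in erythrocytes (2% hematocrit, 0.05% parasitemia final) incubated with compounds for 96 hours, 37 C, 5% CO2; luciferase detection reagent then added and luminescence measured.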
Large screens that a line does not name were inactive. Shown are actives, neighbours in structure and some others; about 10% of the full set was active somewhere. Unless noted, the call rests on the fitted dose curve.

O=C(O)Cn1ccnc1[N+](=O)[O-]	none (no result: SARS PLpro yeast, Pf growth 48h, Pf growth 96h)
COc1ccc2[nH]c(=O)c(CN(CC3CCCO3)S(=O)(=O)c3ccccc3)cc2c1 (stereo unspecified)	Pf growth 96h 1.7µM
COCCN(C(=O)c1cc(S(=O)(=O)N2CCCCC2)ccc1Cl)c1c(N)n(CC(C)C)c(=O)[nH]c1=O	none (no result: NS1 inh)
Cc1csc(SCC(=O)Nc2ccc(Cl)cn2)n1	none
Cc1cc(C)n(CC(=O)N/N=C/c2ccc3c(c2)OCO3)n1	Pf growth 96h 3.7µM
COc1cccc(C2=CC(c3ccc(OC)c(OC)c3)NC(=S)N2)c1 (stereo unspecified)	Pf growth 48h 10µM, Pf growth 96h inconclusive
O=C(C1=C[C@@H](c2csc3ccccc23)C[C@@H](OCc2ccc(CO)cc2)O1)N1CCN(Cc2ccc3c(c2)OCO3)CC1	Pf growth 48h inconclusive, Pf growth 96h 5.2µM
CC(CNC(=O)Cn1ccc(N)nc1=O)c1ccccc1 (stereo unspecified)	none (no result: NS1 inh)
CN1C(=O)C(C)(C)c2cc(S(=O)(=O)NCC3CCC(C(=O)NCc4ccccc4)CC3)ccc21 (stereo unspecified)	none
CC1CCCC(C)N1CC(O)COc1c(F)cc(Br)cc1F (stereo unspecified)	Pf growth 48h 10µM, Pf growth 96h inconclusive
c1ccc(C2=Nn3c(nnc3-c3cccs3)SC2)cc1	none
CCOc1ccc2c(c1)C(=NNC(=O)c1ccncc1)c1cc(OCC)ccc1-2	Pf growth 48h 9.28µM, Pf growth 96h 2.08µM
CCN(C(=O)c1cn(C)c(=O)c2cc(OC)c(OC)cc12)c1cc(C)ccc1C	Pf growth 48h 9.3µM
CC(=O)OC1N=C(c2ccccc2)c2ccccc2NC1=O (stereo unspecified)	Pf growth 96h 15µM
CC(=O)c1ccccc1-c1csc2ncnc(Sc3nnnn3C)c12	Pf growth 48h 11.7µM, Pf growth 96h 4.15µM (no result: NS1 inh)
Cn1c(CC(=O)Nc2ccc(Cl)c(Cl)c2)n[nH]c1=S	Pf growth 96h 0.0738µM (no result: NS1 inh)
Cc1ccc(C(C)C)c(OCC(=O)Nc2ccc3c(c2)nc(CN2CCCC2)n3C)c1	Pf growth 96h 13µM (no result: Pf growth 48h)
CC(C)(C)c1cc(C=C(C#N)C#N)cc(C(C)(C)C)c1O	Pf growth 48h 2.62µM, Pf growth 96h 1.47µM (no result: SARS PLpro yeast)
CCC(=O)Nc1cccc(-c2cnc3ccccc3n2)c1	Pf growth 96h inconclusive (no result: Pf growth 48h)
CC1=CCC(C(=O)O)C(C(=O)NC2CCCCC2)C1 (stereo unspecified)	none
COc1ccccc1C/C(N)=N/OC(=O)c1cccc([N+](=O)[O-])c1	Pf growth 48h 11.7µM, Pf growth 96h inconclusive
CCOC(=O)C1=C(CSc2nc(CC)c(C)cc2C#N)OC(N)=C(C#N)C1c1ccc(OC)cc1 (stereo unspecified)	Pf growth 48h inconclusive, Pf growth 96h inconclusive
O=C(CN(C(=O)Cn1nnc(-c2ccc(F)cc2)n1)c1cccc(F)c1)NC1CCCC1	Pf growth 48h inconclusive, Pf growth 96h inconclusive
COC(=O)c1ccc(OC)c(CN2CCCN(Cc3cc(C)ccc3C)S2(=O)=O)c1	Pf growth 48h 15µM
c1ccc2c(c1)OCC(c1csc3ncnc(N4CCCCC4)c13)O2 (stereo unspecified)	Pf growth 48h inconclusive, Pf growth 96h inconclusive
Cc1nn(CC(N)=O)c(=O)c2ccccc12	Pf growth 48h inconclusive, Pf growth 96h 2.1µM
CCC(=O)Nc1cc(-c2cc3ccccc3oc2=O)ccc1OC	Pf growth 96h 2.9µM
CCOc1ccc(-n2nc3c(Cl)nnc(C)c3c2C)cc1	Pf growth 48h 0.33µM, Pf growth 96h 0.52µM
O=C(Nc1ncccc1O)c1ccc2c(c1)OCO2	Pf growth 48h 9.3µM, Pf growth 96h 4.1µM (no result: NS1 inh)
COC(=O)C1=C(c2ccc(F)cc2OCc2ccccc2)C[C@@H]2CC[C@H]1N2C(=O)NCCNC(C)=O	Pf growth 48h inconclusive, Pf growth 96h inconclusive (no result: NS1 inh)
Cc1ccc(C(=O)COc2ccccc2N2C(=O)c3ccccc3C2=O)cc1	Pf growth 96h 3.3µM
O=C(Cc1cccs1)N[C@@H]1c2ccccc2CC[C@H]1OCc1ccccc1	none (no result: NS1 inh, Pf growth 48h, Pf growth 96h)
COC(=O)C1=C(c2ccccc2OCc2ccccc2)C[C@@H]2CC[C@H]1N2C(=O)NCc1ccc(C(F)(F)F)cc1	Pf growth 48h 13µM, Pf growth 96h inconclusive (no result: NS1 inh)
COc1cc([N+](=O)[O-])ccc1NC(=O)COC(=O)c1c[nH]c(=O)[nH]c1=O	none (no result: NS1 inh, Pf growth 48h, Pf growth 96h)
Cc1ccc(N(CCC(=O)Nc2nnc(C3CC3)s2)S(=O)(=O)c2ccccc2)cc1	Pf growth 48h inconclusive, Pf growth 96h inconclusive
CC(=O)Nc1ccc(C(=O)Nc2ccc3c(c2)OCCO3)cc1	Pf growth 96h inconclusive (no result: Pf growth 48h)
CCOc1ccc(NC(=O)Cn2c(=O)n(CCCC(=O)NC3CCN(Cc4ccccc4)CC3)c(=O)c3ccccc32)cc1	Pf growth 48h 5.2µM
CC1Cc2cc(S(=O)(=O)N3CCN(c4ccccc4F)CC3)ccc2N1C(=O)C1CC1 (stereo unspecified)	Pf growth 96h inconclusive
C#CCCOC(=O)Nc1ccccc1	Pf growth 96h inconclusive
